This is a sample that favours compounds with a hit; in the whole collection about 2% have one here.
Fh CTSL1 inh: counter-screen for PFM18AAP inhibitors: inhibitors of F. hepatica cathepsin L1; 0.49% of 300,000 active; inhibition, % at 5.96 µM; recombinant F. hepatica cathepsin L1, Z-Leu-Arg-MCA fluorescence; AID 1906;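 active means inhibition above the mean of all tested compounds plus 3 SD, set per screening campaign, cut at about 17% in these data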
APOBEC3G inh: inhibitors of human APOBEC3G DNA deaminase. recombinant A3G, ssDNA deamination FAM/TAMRA fluorescence. inhibition, % at 20 µM. 0.28% of 330,000 active. AID 493012;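 active means inhibition of at least 40% at 20 µM, with no more than 30% in the related APOBEC3A deaminase screen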
Target sequence (Q9HC16 whole entry, looked up): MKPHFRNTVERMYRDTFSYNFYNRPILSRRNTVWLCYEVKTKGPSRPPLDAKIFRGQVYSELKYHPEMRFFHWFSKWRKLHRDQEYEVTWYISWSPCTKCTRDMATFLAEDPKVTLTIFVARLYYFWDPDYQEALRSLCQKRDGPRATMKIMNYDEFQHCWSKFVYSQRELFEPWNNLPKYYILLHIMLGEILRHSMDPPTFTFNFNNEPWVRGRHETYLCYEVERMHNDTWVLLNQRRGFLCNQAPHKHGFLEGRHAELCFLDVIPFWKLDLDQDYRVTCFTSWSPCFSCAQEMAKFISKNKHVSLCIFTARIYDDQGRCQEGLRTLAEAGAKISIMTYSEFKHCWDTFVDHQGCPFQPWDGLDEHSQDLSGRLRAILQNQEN
HGIII-sPLA2 inh: Blocks human group III sPLA2 activity. QFRET BODIPY PC-A2 liposome hydrolysis, fluorescence. inhibition, % at 12.2 µM. 0.56% of 370,000 active. AID 743126;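 active means inhibition above mean plus 3 SD of compounds lying within the high and low control bounds, cut at about 19% in these data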
NALP1 yeast inh: blocks the NALP1 inflammasome reconstituted in yeast; S. cerevisiae NALP1/ASC/caspase-1 growth, X-gal OD620, 72 h; inhibition, % at 10 µM; 0.61% of 280,000 active; AID 2071; in the data active means inhibition mostly above about 24%, no sharp cut-off; inactive means mostly below about 32%
A3A deaminase: inhibitors of human APOBEC3A DNA deaminase. P31941. recombinant A3A, FAM/TAMRA ssDNA deamination fluorescence. inhibition, % at 20 µM. 0.41% of 330,000 active. AID 493011;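 active means at least 40% inhibition at 20 µM here, with at most 30% in a related deaminase screen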
Target sequence (P31941 whole entry, looked up): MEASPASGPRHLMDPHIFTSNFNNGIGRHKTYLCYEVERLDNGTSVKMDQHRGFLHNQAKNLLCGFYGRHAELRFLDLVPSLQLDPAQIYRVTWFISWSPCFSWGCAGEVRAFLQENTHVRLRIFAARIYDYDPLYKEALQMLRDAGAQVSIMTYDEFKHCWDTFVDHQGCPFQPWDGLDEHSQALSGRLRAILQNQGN
sPLA2 confirm: human GIII-sPLA2 inhibition, confirmation | recombinant hGIII-sPLA2, BODIPY PC-A2 QFRET fluorescence | shares compounds with HGIII-sPLA2 inh | inhibition, % at 12.2 µM | 34% of 2,000 active | AID 743280;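 active means mean inhibition across triplicates above the hit cutoff set in the earlier primary screen, cut at about 19% in these data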
535nm interf: 535nm fluorescence interference, HGIII-sPLA2 counter-screen | BODIPY FL product fluorescence interference, QFRET | shares compounds with HGIII-sPLA2 inh | 8.5% of 2,000 active | inhibition, % at 12.2 µM | AID 743282;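 active means average inhibition above the solvent-only control mean plus 3 SD, cut at about 6% in these data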
BODIPY interf DR: counter-screen for HGIII-sPLA2 inhibitors: 535nm fluorescence interference, dose response; shares compounds with HGIII-sPLA2 inh; BODIPY FL product fluorescence interference, cell-free; IC50, µM; 240 tested, under 10 active;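 active means IC50 at or below 10 µM; inactive means IC50 above 10 µM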
Each line names hits and unclear results; the compound was inactive in the other large screens (follow-up assays come after a bar, where shown).

O=C(CSC(=S)N1CCCCC1)Nc1ncc2c(n1)CCCC2=O	HGIII-sPLA2 inh 21.5 | sPLA2 confirm inactive | 535nm interf inactive
Cc1ccc(OCCN2CCN(C)CC2)c([N+](=O)[O-])c1	HGIII-sPLA2 inh 22 | sPLA2 confirm inactive | 535nm interf inactive
Cc1nn(C)c(C(=O)NNC(=S)NC2CCCCC2)c1Br	HGIII-sPLA2 inh 23 | sPLA2 confirm 22 | 535nm interf inactive
COC(=O)Cn1nc(-c2ccccc2)c2cccc(C(F)(F)F)c21	none (no result: Fh CTSL1 inh, APOBEC3G inh, NALP1 yeast inh, A3A deaminase)
CCOc1ccc(NC(=O)COn2nnc3ccc(S(=O)(=O)N4CCOCC4)cc32)cc1	none
CN(Cc1ccccc1)C(=O)c1c[nH]c2ccc(S(=O)(=O)N3CCOCC3)cc2c1=O	HGIII-sPLA2 inh 19.6 | sPLA2 confirm inactive | 535nm interf inactive
Cc1ccc(NC(=S)NNC(=O)CSc2nc3ccccc3c(=O)n2-c2ccc(C)cc2)cc1	HGIII-sPLA2 inh 28 | sPLA2 confirm 24 | 535nm interf inactive
Nc1cc(N)c2c(c1)C(=O)c1ccccc1-2	HGIII-sPLA2 inh 20 (no result: Fh CTSL1 inh, APOBEC3G inh, NALP1 yeast inh, A3A deaminase) | sPLA2 confirm 38 | 535nm interf inactive | BODIPY interf DR inactive
Cc1cccc(NC(=S)NNC(=O)c2ccccc2OC(F)F)c1	HGIII-sPLA2 inh 23.3 | sPLA2 confirm 35.6 | 535nm interf inactive
C[C@H]1[C@@H](OC(=O)NCCc2ccccc2)CC[C@@]23CCCN2C(=O)CCC[C@@H]13	none (no result: Fh CTSL1 inh, APOBEC3G inh, NALP1 yeast inh, A3A deaminase)
CCOC(=O)c1sc(NC(=S)NC(=O)C2CC2)cc1C	HGIII-sPLA2 inh 21.2 | sPLA2 confirm inactive | 535nm interf inactive
COc1ccc(-n2c(SCC(=O)NNC(=S)Nc3ccccc3)nc3ccccc3c2=O)cc1	HGIII-sPLA2 inh 36 (no result: Fh CTSL1 inh, APOBEC3G inh, NALP1 yeast inh, A3A deaminase) | sPLA2 confirm 39 | 535nm interf inactive | BODIPY interf DR inactive
Brc1ccc(Cn2nnc(-c3ccc(N4CCOCC4)cc3)n2)cc1	none (no result: Fh CTSL1 inh, APOBEC3G inh, NALP1 yeast inh, A3A deaminase)
O=C(CSc1nnc(COc2ccccc2)n1-c1ccccc1)Nc1ccc(S(=O)(=O)Nc2nccs2)cc1	none (no result: Fh CTSL1 inh, APOBEC3G inh, NALP1 yeast inh, A3A deaminase)
COc1ccc(NC(=O)c2cc3c(C)nn(-c4ccccc4)c3s2)cc1	none (no result: Fh CTSL1 inh, APOBEC3G inh, NALP1 yeast inh, A3A deaminase)
O=C(CSCc1ccccc1)NNC(=S)Nc1cccc(Cl)c1Cl	HGIII-sPLA2 inh 38.0 | sPLA2 confirm 35.1 | 535nm interf inactive | BODIPY interf DR inactive
O=C(NCCCN1CCN(c2ccc(F)cc2)CC1)Nc1ccccc1	none (no result: Fh CTSL1 inh, APOBEC3G inh, NALP1 yeast inh, A3A deaminase)
CCNC(=S)NNC(=O)CSc1nc2ccccc2c(=O)n1-c1ccc(Cl)cc1	HGIII-sPLA2 inh 32 (no result: Fh CTSL1 inh, APOBEC3G inh, NALP1 yeast inh, A3A deaminase) | sPLA2 confirm 25 | 535nm interf inactive
O=C(NCCc1nc2ccccc2n1C/C=C/c1ccccc1)C1CCCCC1	none (no result: Fh CTSL1 inh, APOBEC3G inh, NALP1 yeast inh, A3A deaminase)
CN(C(=O)C=Cc1ccco1)c1ccccc1	none (no result: Fh CTSL1 inh, APOBEC3G inh, NALP1 yeast inh, A3A deaminase)
CCN(CC)CCN1CCn2c3c(c4cc(C)ccc42)CCCC31 (centres undefined)	HGIII-sPLA2 inh 23 | sPLA2 confirm inactive | 535nm interf inactive
O=C(CSc1nnc(-c2cnccn2)n1-c1ccccc1)Nc1ccc2c(c1)OCCO2	none (no result: Fh CTSL1 inh, APOBEC3G inh, NALP1 yeast inh, A3A deaminase)
CC1=CC(C)(C)NC(=S)N1c1cccc2ccccc12	HGIII-sPLA2 inh 20.1 | sPLA2 confirm 30.8 | 535nm interf inactive | BODIPY interf DR inactive
Cc1cccc2sc(NNC(=O)c3ccc(S(=O)(=O)N4CCc5ccccc5C4)cc3)nc12	HGIII-sPLA2 inh 41 | sPLA2 confirm 43 | 535nm interf 7.8
C=CCn1cc(-c2ccc(Cl)cc2)cc(C#N)c1=O	none
CC(C)(C)c1ccc(-c2nnc3n2N=C(c2ccc(Cl)cc2)CS3)cc1	none (no result: Fh CTSL1 inh, APOBEC3G inh, NALP1 yeast inh, A3A deaminase)
CCNc1nc(NCC)n2c(SC(C(=O)Nc3cc(C)ccc3C)c3ccccc3)nnc2n1 (centres undefined)	none
Cc1cccc(-c2nnn3c2nc(NCCc2ccc(S(N)(=O)=O)cc2)c2ccccc23)c1	HGIII-sPLA2 inh 22 | sPLA2 confirm inactive | 535nm interf inactive
CC(C)(C)c1ccc(-c2csc(N3CCC(C(N)=O)CC3)n2)cc1	none (no result: Fh CTSL1 inh, APOBEC3G inh, NALP1 yeast inh, A3A deaminase)
O=C(Cc1cccs1)N/N=C\c1ccccc1	none (no result: Fh CTSL1 inh, APOBEC3G inh, NALP1 yeast inh, A3A deaminase)
Cc1cccc2sc(NNC(=O)c3ccc(S(=O)(=O)N4CCCC(C)C4)cc3)nc12 (centres undefined)	HGIII-sPLA2 inh 34 (no result: APOBEC3G inh, A3A deaminase) | sPLA2 confirm 38 | 535nm interf inactive | BODIPY interf DR inactive
CNC(=S)NNC(=O)COc1ccc(C)c(C)c1	HGIII-sPLA2 inh 28 | sPLA2 confirm 26 | 535nm interf inactive
CN(C(=O)Nc1ccc(Cl)c(Cl)c1)c1ccccc1C(=O)O	HGIII-sPLA2 inh 21.4 | sPLA2 confirm inactive | 535nm interf inactive
C=CCN1[C@@H](C)COc2cccc(N3CCCC3)c2S1(=O)=O	none (no result: Fh CTSL1 inh, APOBEC3G inh, NALP1 yeast inh, A3A deaminase)
COc1ccc(/C=N/NC(=S)NCc2ccccc2)cc1OC	HGIII-sPLA2 inh 24 | sPLA2 confirm inactive | 535nm interf inactive
CS(=O)(=O)N1CCCC(C(=O)NCc2ccco2)C1 (centres undefined)	HGIII-sPLA2 inh 20 | sPLA2 confirm inactive | 535nm interf inactive
Cc1cccc(N2CCN(C(=O)Cn3nc(C)n4cccc4c3=O)CC2C)c1 (centres undefined)	none
C=CCN1C(=O)/C(=C\c2ccco2)C(C(=O)OC)=C1C	HGIII-sPLA2 inh 21 | sPLA2 confirm inactive | 535nm interf inactive
CCN1C(Nc2ccccc2)=NC[C@@H]1CC(C)C	none
Cc1c(C)n(CCC#N)c2ccccc12	HGIII-sPLA2 inh 21 | sPLA2 confirm inactive | 535nm interf inactive
CO/N=C1\CCn2c1c(C)c1ccccc12	HGIII-sPLA2 inh 20 | sPLA2 confirm inactive | 535nm interf inactive
CC/C(=N/NC(=O)c1ccccc1)c1ccc(OCCN2CCOCC2)cc1	none
Cc1ccc(Cn2cccc2C2=NC(C)CO2)cc1 (centres undefined)	HGIII-sPLA2 inh 21.5 | sPLA2 confirm inactive | 535nm interf inactive
O=C(Nc1ccccc1Oc1ccccc1)c1cc([N+](=O)[O-])ccc1Cl	HGIII-sPLA2 inh 23 | sPLA2 confirm inactive | 535nm interf inactive
CC(=O)c1cc(-c2cc(C(=O)O)cc([N+](=O)[O-])c2)c(=O)n2c1CCC2	none (no result: Fh CTSL1 inh, APOBEC3G inh, NALP1 yeast inh, A3A deaminase)
CNC(=S)NNC(=O)CSCc1c(Cl)cccc1Cl	none
O=C(Nc1nnc(-c2ccccc2F)s1)C1CCN(S(=O)(=O)c2ccc(Cl)cc2)CC1	HGIII-sPLA2 inh 23.1 | sPLA2 confirm inactive | 535nm interf inactive
COCCn1c(SCC(=O)NCC2CCCO2)nc2c(c1=O)SC(C)C2 (centres undefined)	HGIII-sPLA2 inh 20 (no result: NALP1 yeast inh) | sPLA2 confirm inactive | 535nm interf inactive
O=C(NC(=S)N1CCN(C/C=C/c2ccccc2)CC1)c1c(F)cccc1F	HGIII-sPLA2 inh 27 | sPLA2 confirm 24 | 535nm interf inactive
Brc1ccc(C=Nc2ccc3c(c2)OCCOCCOCCO3)s1	HGIII-sPLA2 inh 24 | sPLA2 confirm inactive | 535nm interf inactive
Cc1ccc2c(c1)c1c3n2CCN(C=O)C3CCC1 (centres undefined)	none
